# In ChEMBL document CHEMBL1961873, “Compounds: GSK PKIS; Assays: Nanosyn kinase panel” (2012):
# Target: T1, Tyrosine-protein kinase TXK (Homo sapiens) (UniProt P42681)
# T1 sequence (whole entry): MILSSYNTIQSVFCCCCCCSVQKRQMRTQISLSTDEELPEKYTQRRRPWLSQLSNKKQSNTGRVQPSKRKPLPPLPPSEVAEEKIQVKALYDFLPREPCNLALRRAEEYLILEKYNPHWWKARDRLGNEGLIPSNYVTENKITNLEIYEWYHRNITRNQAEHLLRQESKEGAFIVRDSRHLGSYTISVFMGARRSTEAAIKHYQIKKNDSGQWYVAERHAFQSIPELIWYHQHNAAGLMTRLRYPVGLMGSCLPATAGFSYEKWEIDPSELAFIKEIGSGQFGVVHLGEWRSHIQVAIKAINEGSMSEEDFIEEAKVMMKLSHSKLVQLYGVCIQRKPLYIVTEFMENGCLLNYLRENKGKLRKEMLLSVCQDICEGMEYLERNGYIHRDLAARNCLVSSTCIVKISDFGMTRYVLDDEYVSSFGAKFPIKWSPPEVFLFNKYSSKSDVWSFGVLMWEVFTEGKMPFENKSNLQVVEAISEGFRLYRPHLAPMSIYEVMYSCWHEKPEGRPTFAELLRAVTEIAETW
# Settings: at 0.1 µM
row,Compound,inhibition [%]
1,O=C1Nc2ccc(I)cc2C1=Cc1cc(Br)c(O)c(Br)c1,7.46
2,CCS(=O)(=O)c1ccc(OC)c(Nc2ncc(-c3cccc(-c4ccccc4F)c3)o2)c1,5.11
3,COc1ccc(-c2ccc3c(NC(=O)C4CC4)n[nH]c3n2)cc1,2.08
4,CCc1ccc(Oc2nccc(-c3c(-c4ccc(F)cc4)ncn3C3CCNCC3)n2)cc1,6.85
5,NCc1ccc(-n2c(-c3nonc3N)nc3cnccc32)cc1,1.78
6,CN1CCN(CCCNc2nc3ccc(Oc4ccc(NC(=O)Nc5cc(C(F)(F)F)ccc5F)cc4)cc3[nH]2)CC1,1
7,NS(=O)(=O)c1ccc(Nc2cc(-c3ccc(O)c(F)c3)n[nH]2)cc1,-1.15
8,NS(=O)(=O)c1ccc(N/N=C2\C(=O)Nc3ccc(-c4cnco4)cc32)cc1,-3.23
9,CCc1cccc(CC)c1/C=C/c1cncc(C(=O)NC)c1,3.65
10,FC(F)(F)c1cccc(Nc2nccc(-c3cnn4nc(-c5ccccc5)ccc34)n2)c1,-1.01
11,COc1ccc2cc(-c3c(-c4ccncc4)nc(-c4ccc([S+](C)[O-])cc4C)n3C)ccc2c1 (stereo not drawn),0.29
12,CCS(=O)(=O)c1ccc(OC)c(Nc2ncc(-c3ccccc3Cl)o2)c1,1.52
13,C[C@@H](Oc1cc(-n2cnc3ccc(OCC4CCN(C)CC4)cc32)sc1C(N)=O)c1ccccc1Cl,5.54
14,C[C@@H](Oc1cc(-n2cnc3ccc(OC4CCN(C)CC4)cc32)sc1C(N)=O)c1ccccc1Cl,3.26
15,CCN(CC)Cc1ccc(Nc2nccc(-c3cnn4ncccc34)n2)cc1,0.47
16,Fc1ccc(-c2ncn(CCCN3CCOCC3)c2-c2ccncc2)cc1,1.42
17,Fc1ccc(-c2nc3n(c2-c2ccncc2)CCS3)cc1,-0.13

row,Compound,inhibition [%]
1,Fc1ccc(-c2ncn(C3CCNCC3)c2-c2ccnc(Oc3ccc4c(c3)OCO4)n2)cc1,0.33
2,Fc1ccc(-c2c(-c3ccncc3)nc3n2CCS3)cc1,-1.56
3,O=C(Nc1n[nH]c2nc(-c3ccc(O)cc3)c(Br)cc12)C1CC1,4.99
4,CN(C)CCOc1ccc(-c2cc(-c3ccc4c(c3)CCC4=NO)c(-c3ccncc3)o2)cc1,0.73
5,COc1ccc(C2=C(N3CCc4ccccc43)C(=O)NC2=O)cc1,3.28
6,CN(c1ccc(NC(=O)Nc2c(Cl)cccc2Cl)cc1)c1ccnc(Nc2cccc(CS(C)(=O)=O)c2)n1,9.28
7,Cc1ccc(C(=O)NC2CCC2)cc1-c1ccc(C(=O)NCC2CC2)cc1,2.58
8,COc1cccc(-n2cnc3c(N/N=C/c4ccncc4)ncnc32)c1,-1.8
9,Cc1ccc(C(=O)NC(C)C)cc1-c1ccc(C(=O)NCC2CC2)cc1,-1.45
10,NC(=O)Cc1ccccc1Oc1nccc(-c2c(-c3ccc(F)cc3)ncn2C2CCNCC2)n1,3.01
11,O=C1Nc2ccccc2/C1=C/Nc1ccc(-n2cncn2)cc1,3.04
12,c1ccc(Oc2ccc(Nc3ncc(-c4ccccc4)o3)cc2)cc1,1.51
13,COc1cc2ncn(-c3cc(OCc4ccccc4C(F)(F)F)c(C(C)=O)s3)c2cc1OC,-0.06
14,COc1ccc2ncn(-c3cc(O[C@H](C)c4ccccc4Cl)c(C(N)=O)s3)c2c1,-5.63
15,CCc1nccc2c1nc(-c1nonc1N)n2CC,3.63
16,CN(C)c1ccc2c(c1)/C(=C/Nc1ccc(S(N)(=O)=O)cc1)C(=O)N2,3.16
17,COc1cc2ncn(-c3cc(OCc4cccs4)c(C(N)=O)s3)c2cc1OC,0.76

# Target: T1, Tyrosine-protein kinase TXK (Homo sapiens)
# Settings: at 1 µM
row,Compound,inhibition [%]
1,O=C1Nc2ccc(I)cc2C1=Cc1cc(Br)c(O)c(Br)c1,6.98
2,CCS(=O)(=O)c1ccc(OC)c(Nc2ncc(-c3cccc(-c4ccccc4F)c3)o2)c1,31.2
3,COc1ccc(-c2ccc3c(NC(=O)C4CC4)n[nH]c3n2)cc1,2.53
4,CCc1ccc(Oc2nccc(-c3c(-c4ccc(F)cc4)ncn3C3CCNCC3)n2)cc1,4.56
5,NCc1ccc(-n2c(-c3nonc3N)nc3cnccc32)cc1,3.57
6,CN1CCN(CCCNc2nc3ccc(Oc4ccc(NC(=O)Nc5cc(C(F)(F)F)ccc5F)cc4)cc3[nH]2)CC1,5.01
7,NS(=O)(=O)c1ccc(Nc2cc(-c3ccc(O)c(F)c3)n[nH]2)cc1,-0.33
8,NS(=O)(=O)c1ccc(N/N=C2\C(=O)Nc3ccc(-c4cnco4)cc32)cc1,0.12
9,CCc1cccc(CC)c1/C=C/c1cncc(C(=O)NC)c1,8.4
10,FC(F)(F)c1cccc(Nc2nccc(-c3cnn4nc(-c5ccccc5)ccc34)n2)c1,5.95
11,COc1ccc2cc(-c3c(-c4ccncc4)nc(-c4ccc([S+](C)[O-])cc4C)n3C)ccc2c1 (stereo not drawn),1.25
12,CCS(=O)(=O)c1ccc(OC)c(Nc2ncc(-c3ccccc3Cl)o2)c1,10.3
13,C[C@@H](Oc1cc(-n2cnc3ccc(OCC4CCN(C)CC4)cc32)sc1C(N)=O)c1ccccc1Cl,8.91
14,C[C@@H](Oc1cc(-n2cnc3ccc(OC4CCN(C)CC4)cc32)sc1C(N)=O)c1ccccc1Cl,19
15,CCN(CC)Cc1ccc(Nc2nccc(-c3cnn4ncccc34)n2)cc1,1.91
16,Fc1ccc(-c2ncn(CCCN3CCOCC3)c2-c2ccncc2)cc1,2
17,Fc1ccc(-c2nc3n(c2-c2ccncc2)CCS3)cc1,-0.14

row,Compound,inhibition [%]
1,Fc1ccc(-c2ncn(C3CCNCC3)c2-c2ccnc(Oc3ccc4c(c3)OCO4)n2)cc1,3.68
2,Fc1ccc(-c2c(-c3ccncc3)nc3n2CCS3)cc1,0.44
3,O=C(Nc1n[nH]c2nc(-c3ccc(O)cc3)c(Br)cc12)C1CC1,9.15
4,CN(C)CCOc1ccc(-c2cc(-c3ccc4c(c3)CCC4=NO)c(-c3ccncc3)o2)cc1,3.15
5,COc1ccc(C2=C(N3CCc4ccccc43)C(=O)NC2=O)cc1,4.15
6,CN(c1ccc(NC(=O)Nc2c(Cl)cccc2Cl)cc1)c1ccnc(Nc2cccc(CS(C)(=O)=O)c2)n1,21.1
7,Cc1ccc(C(=O)NC2CCC2)cc1-c1ccc(C(=O)NCC2CC2)cc1,3.4
8,COc1cccc(-n2cnc3c(N/N=C/c4ccncc4)ncnc32)c1,4.69
9,Cc1ccc(C(=O)NC(C)C)cc1-c1ccc(C(=O)NCC2CC2)cc1,-1.03
10,NC(=O)Cc1ccccc1Oc1nccc(-c2c(-c3ccc(F)cc3)ncn2C2CCNCC2)n1,4.27
11,O=C1Nc2ccccc2/C1=C/Nc1ccc(-n2cncn2)cc1,5.07
12,c1ccc(Oc2ccc(Nc3ncc(-c4ccccc4)o3)cc2)cc1,3.57
13,COc1cc2ncn(-c3cc(OCc4ccccc4C(F)(F)F)c(C(C)=O)s3)c2cc1OC,5.24
14,COc1ccc2ncn(-c3cc(O[C@H](C)c4ccccc4Cl)c(C(N)=O)s3)c2c1,-1.33
15,CCc1nccc2c1nc(-c1nonc1N)n2CC,7.06
16,CN(C)c1ccc2c(c1)/C(=C/Nc1ccc(S(N)(=O)=O)cc1)C(=O)N2,4.14
17,COc1cc2ncn(-c3cc(OCc4cccs4)c(C(N)=O)s3)c2cc1OC,5.11
